In PubChem BioAssay (Tox21):
Results filed as inconclusive are left out. A call without a number means that no potency is given here. Calls of active or inactive are those of the source. Calls come from the whole dose curve; as a rule, active = well fitted cell-killing curve with a large enough effect in the repeat runs; inconclusive = weak or mixed curves; inactive = no such curve, though single readings can be large or run the other way.

Test: qHTS assay for identifying genotoxic compounds that show differential cytotoxicity against isogenic chicken DT40 cell lines with known DNA damage response pathways - Rad54/Ku70 mutant cell line (AID 743015); note: nearly all actives have a fitted effect of over 60% in size
Conditions: DT40 Rad54/Ku70 mutant viability, CellTiter-Glo, 40 h; series mostly up to 66.8 µM
Excerpt: National Center for Advancing Translational Sciences [NCATS]
NIH Chemical Genomics Center [NCGC]
U.S. Environmental Protection Agency [EPA]
National Institutes of Environmental Health Sciences [NIEHS]
National Toxicology Program [NTP]
U.S. Food and Drug Administration [FDA]
DNA repair pathways play a critical role in cellular homeostasis by repairing DNA damage induced by endogenous processes and xenobiotics. Isogenic chicken DT40 cell lines deficient in different DNA repair pathways can be used to identify genotoxic compounds and aid in characterizing the nature of the DNA damage induced. Two DNA repair-deficient cell lines with disrupted genes, Rad54/Ku70 or Rev3, were used to screen the Tox21 10K compound library. Possible genotoxicity was based on the presence of a significant increase in cytotoxicity in one or more of the DNA repair-deficient cell lines compared to that observed in the parental DNA repair-proficient cell line. CellTiter Glo viability assay (Promega, Madison, WI) was used to measure cell viability in these cells after compound treatment. This assay includes the data from the Rad54/Ku70 mutant cell line.
Tox21 Assay Protocol Summary:
300 DT40 mutant cells in 5 uL/well were dispensed into white, solid-bottom 1536-well plates using a Multidrop Combi (ThermoFisher Scientific, Waltham, MA) dispenser. After the assay plates were incubated at 37 C/5% CO2 for approximately 0.5 hour, 23 nL of compounds dissolved in DMSO, positive controls or DMSO only was transferred into the assay plate by a pintool work station (Kalypsys, San Diego, CA). The assay plates were incubated at 37 C/5% CO2 for 40 hours. After 5 uL per well of CellTiter-Glo reagent was added into each well of the assay plates, the plates were incubated for 30 min at room temperature and the luminescence intensity of the plates was measured using a ViewLux (PerkinElmer, Shelton, CT) plate reader.
Potency is the fitted concentration of half-maximal effect.

Row | SMILES | Potency
1 | C[C@H]1C[C@H]2[C@@H]3CCC4=CC(=O)C=C[C@]4(C)[C@H]3C(=O)C[C@]2(C)[C@@]1(O)C(=O)CO | inactive
2 | COc1ccnc(CS(=O)c2nc3cc(OC(F)F)ccc3[nH]2)c1OC (stereo not given) | inactive
3 | C=CN1CCCCCC1=O | inactive
4 | COc1c(N2CCNC(C)C2)c(F)cc2c(=O)c(C(=O)O)cn(C3CC3)c12 (stereo not given) | inactive
5 | CCCCCCCCCCCCSC | inactive
6 | CCC1C(=O)OCC1Cc1cncn1C (stereo not given) | inactive
7 | CN(C)CCCN(C)CCCN(C)C | inactive
8 | CCNS(=O)(=O)c1ccc(C)cc1 | inactive
9 | CCN[C@@H]1C[C@H](N)[C@@H](OC2OC(CN)=CCC2N)[C@H](O)[C@H]1O[C@H]1OC[C@](C)(O)[C@H](NC)[C@H]1O (stereo not given in full) | inactive
10 | NC(CCC(=O)O)C(=O)O (stereo not given) | inactive
11 | CC(N)C12CC3CC(CC(C3)C1)C2 (stereo not given) | inactive
12 | CC(C)NNC(=O)c1ccncc1 | inactive
13 | CN(C)[C@@H]1C(=O)C(C(=O)NCN2CCCC2)=C(O)[C@@]2(O)C(=O)C3=C(O)c4c(O)cccc4[C@@](C)(O)C3C[C@@H]12 (stereo not given in full) | inactive
14 | Clc1cc(Cl)cc(Cl)c1 | inactive
15 | Cc1ccc(-c2ncc(Cl)cc2-c2ccc(S(C)(=O)=O)cc2)cn1 | inactive
16 | OCCc1ccccn1 | inactive
17 | CC(=O)C1CCCCC1=O (stereo not given) | inactive
18 | CCN(CC#N)c1cccc(C)c1 | inactive
19 | CN1[C@@H]2CC[C@H]1CC(OC(=O)C(O)c1ccccc1)C2 (stereo not given in full) | inactive
20 | CCCCOCCOC(=O)CCCCCCCCC(=O)OCCOCCCC | inactive

Row | SMILES | Potency
21 | Nc1ccncc1N | inactive
22 | CC(=O)OCC(=O)[C@@]1(O)[C@H](C)C[C@H]2[C@@H]3CCC4=CC(=O)C=C[C@]4(C)[C@@]3(F)[C@@H](O)C[C@@]21C | inactive
23 | O=S(=O)(O)c1cccc2c(S(=O)(=O)O)cccc12 | inactive
24 | O=S(=O)(O)c1cccc2ccccc12 | inactive
25 | CC1OC1C1CCC2(C)OC2C1 (stereo not given) | inactive
26 | CCOc1ccccc1OCC | inactive
27 | CC(C)(C)OC(=O)c1cccc(N)c1 | inactive
28 | CC[C@H]1OC(=O)[C@H](C)[C@@H](O[C@H]2C[C@@](C)(OC)[C@@H](O)[C@H](C)O2)[C@H](C)[C@@H](O[C@@H]2O[C@H](C)C[C@H](N(C)C)[C@H]2O)[C@](C)(OC)C[C@@H](C)C(=O)[C@H](C)[C@@H](O)[C@]1(C)O | inactive
29 | CCCc1nn(C)c2c(=O)[nH]c(-c3cc(S(=O)(=O)N4CCN(C)CC4)ccc3OCC)nc12 | inactive
30 | C=CCCCCCCCCC(=O)OCC | inactive
31 | CO[C@@]1(NC(=O)CSC[C@@H](N)C(=O)O)C(=O)N2C(C(=O)O)=C(CSc3nnnn3C)CS[C@@H]21 | inactive
32 | O=Cc1cccc(Br)c1 | inactive
33 | O=S(=O)(O)c1cccc(S(=O)(=O)O)c1 | inactive
34 | CC(C)(C)c1ccc(-c2ccc(C(C)(C)C)cc2)cc1 | inactive
35 | C=CCCC(=O)O | inactive
36 | Nc1ccn([C@@H]2O[C@H](CO)[C@@H](O)[C@@H]2O)c(=O)n1 | 43.3 nM (active)
37 | CCCCS(=O)(=O)N[C@@H](Cc1ccc(OCCCCC2CCNCC2)cc1)C(=O)O | inactive
38 | C1CCC2(CCCCO2)OC1 | inactive
39 | CC(C)(N)C#N | inactive
40 | CN(C)CCN(C)CCN(C)C | inactive
